NPC1 prom act = NPC1 promoter activation. 2.4% of 320,000 active. Huh7 NPC1 promoter luciferase reporter, 24 h. Potency, µM (doses to about 9.22 µM), for inactives: at the top dose activation, most hits filed as activators. AID 485313; note: % of control where 0% means no effect; nearly all actives have a fitted effect of over 60% in size
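Huh7 cells stably carrying NPC1 promoter–luciferase, plated in Opti-MEM with 10% FBS for 2 h, were exposed to compound in DMSO for 24 h at 37 °C; luciferase reagent was added for 10 min and luminescence read.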
ELG1 genotox = inducers of genotoxicity in HEK293T ELG1-luciferase cells; HEK293T ELG1-luciferase reporter, luminescence, 16 h; Potency, µM (top dose mostly 46 µM), without a hit: top-dose activity change, positive = activation, hits mostly activators; 1.3% of 330,000 active; note: % of control where 0% means no effect; nearly all actives have a fitted effect of over 60% in size
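HEK293T cells expressing luciferase-tagged ELG1 were exposed to compound or DMSO vehicle for 16 hr at 37 °C and 5% CO2. Luciferase activity was then measured with ONE-Glo after 30 min at room temperature.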
SMN2 splice enh = enhancers of SMN2 splice variant expression | HEK293 SMN2-luciferase splicing reporter, luminescence, 30-36 h | Potency, µM (top dose mostly 46.1 µM), for inactives: at the top dose activity change, positive = activation, most hits filed as activators | 2.8% of 210,000 active | AID 1458; note: % of control where 0% means no effect; nearly all actives have a fitted effect of over 55% in size
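HEK293 cells carry an SMN2 minigene-luciferase reporter in which exon 7 inclusion puts luciferase in frame. Cells were seeded at 2000 cells/well, attached for 10-12 hours, then exposed to compounds for 30-36 hours at 37C before ONE-Glo luminescence.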
Rab9 promoter act = activates the Rab9 promoter; Potency, µM (top dose mostly 9.22 µM), for the others: at the highest dose activation, negative = inhibition, usual class: activators; Huh7 Rab9 promoter-luciferase reporter, luminescence, 24 h; AID 485297; 2.8% of 320,000 active; note: % of control where 0% means no effect; nearly all actives have a fitted effect of over 60% in size
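Measured in stably transfected Huh7 cells bearing a Rab9 promoter–luciferase construct: 24 h compound treatment at 37 °C, followed by luminescence detection.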
FLuc modulator = inhibits or activates purified firefly luciferase, miR-21 counter-screen; purified FLuc, Km substrates, luminescence inhibition; Potency, µM (highest dose often 57.5 µM), for inactives: at the top dose activity change, negative = inhibition, most hits filed as inhibitors; 6.9% of 360,000 active; AID 588342;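 note: plate controls were vehicle for no effect and reference inhibitor for full effect; nearly all actives have a fitted effect of over 55% in size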
Target sequence (P08659 whole entry, looked up): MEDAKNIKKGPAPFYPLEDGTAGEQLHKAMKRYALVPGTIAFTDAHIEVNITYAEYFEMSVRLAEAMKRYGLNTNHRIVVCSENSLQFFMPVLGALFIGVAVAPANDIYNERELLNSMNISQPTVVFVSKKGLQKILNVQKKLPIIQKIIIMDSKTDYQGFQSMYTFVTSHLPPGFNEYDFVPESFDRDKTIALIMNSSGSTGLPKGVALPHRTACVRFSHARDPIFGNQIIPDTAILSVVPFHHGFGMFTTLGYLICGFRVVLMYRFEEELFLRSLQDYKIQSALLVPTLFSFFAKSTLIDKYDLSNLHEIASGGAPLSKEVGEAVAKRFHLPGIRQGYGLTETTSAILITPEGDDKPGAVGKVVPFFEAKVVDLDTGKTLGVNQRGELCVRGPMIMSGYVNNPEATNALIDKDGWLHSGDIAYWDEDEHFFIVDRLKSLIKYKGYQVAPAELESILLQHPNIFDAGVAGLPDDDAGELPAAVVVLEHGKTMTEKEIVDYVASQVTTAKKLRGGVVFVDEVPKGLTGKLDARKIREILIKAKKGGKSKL
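Purified P. pyralis luciferase, 10 nM final, with Km-level 10 uM D-luciferin and 10 uM ATP in 50 mM Tris acetate pH 7.5, 10 mM Mg acetate, 0.01% Tween-20, 0.05% BSA; 6-point qHTS titration about 60 µM downward; luminescence read.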
ELG1 repair inh = blocks ELG1-dependent DNA repair in HEK293T cells. 2.3% of 330,000 active. AID 504467. HEK293T ELG1-luciferase reporter, luminescence, 16 h; DNA damage induced by 5-fluorouridine. Potency, µM (top dose mostly 46.1 µM), for the others: top-dose activity change, negative = inhibition, most hits filed as inhibitors; note: % is set by controls: 0 for no effect and ±100 for the full control effect; nearly all actives have a fitted effect of over 55% in size
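Reporter activity after DNA damage by 5-fluorouridine is monitored. Compound-treated cells incubate 16 hr at 37 °C, then ONE-Glo is added for 30 min before luminescence reading.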
* marks the source's active call; other numbers are inactive results; [ ] = another dose, or the depositor's remark. This is a sample that favours compounds with a hit; in the whole collection about 9.3% have one here. Calls come from the whole dose curve; as a rule, active = well fitted curve in the direction sought with a large enough effect; inconclusive = small, poorly fitted or top-dose-only effect, or another doubt; inactive = no such curve, though single readings can be large; an effect the other way counts as inactive or inconclusive. Potency is the fitted concentration of half-maximal effect.

O=C(CNC(=O)c1ccccc1Cl)c1ccccc1 was read as NPC1 prom act 2.82µM*, ELG1 genotox 9.2µM*, Rab9 promoter act 0.398µM*, FLuc modulator 10.7µM* and ELG1 repair inh inconclusive.
For Cc1noc(C)c1COc1ccc(C(=O)Nc2ccccc2)cc1 the results were NPC1 prom act 7.3%, ELG1 genotox 0.1%, SMN2 splice enh -22.5%, Rab9 promoter act -1.2%, FLuc modulator 2.0% and ELG1 repair inh -13.4%.
O=C(Nc1ccc(O)cc1C(=O)O)c1cccc(Br)c1 was read as NPC1 prom act 2.0%, ELG1 genotox -0.6%, SMN2 splice enh -5.9%, Rab9 promoter act 5.5%, FLuc modulator 21.3µM* and ELG1 repair inh 0.4%.
`CN1C(C(=O)NCc2ccco2)CC2Cn3c(nc4cc5ccccc5cc43)C21` (centres undefined) gave NPC1 prom act 1.4%, ELG1 genotox 3.0%, Rab9 promoter act 0.1%, FLuc modulator -2.9% and ELG1 repair inh 0.0%.
For O=C(Nc1ccc2c(c1)OCO2)c1ccc2c(c1)OCO2 the results were NPC1 prom act 0.794µM*, ELG1 genotox inconclusive, SMN2 splice enh 5.01µM*, Rab9 promoter act 0.562µM*, FLuc modulator 2.13µM* and ELG1 repair inh inconclusive.
Cc1[nH]n(-c2ccccc2)c(=O)c1/C=N/NC(=O)COc1ccccc1[N+](=O)[O-] was read as NPC1 prom act 0.8%, ELG1 genotox 9.9%, SMN2 splice enh -99.3%, Rab9 promoter act -8.3%, FLuc modulator 21.3µM* and ELG1 repair inh 1.6%.
Screening O=[N+]([O-])c1ccc(N/N=C/c2cccc(O)c2)cc1 returned NPC1 prom act 2.9%, ELG1 genotox inconclusive, Rab9 promoter act 28.3%, FLuc modulator 23.9µM* and ELG1 repair inh inconclusive.
O=C(Nc1ccccc1)O/N=C/c1ccc(F)cc1 was read as NPC1 prom act 0.631µM*, ELG1 genotox inconclusive, Rab9 promoter act 0.794µM*, FLuc modulator 2.39µM* and ELG1 repair inh inconclusive.
Cc1ccc(C2C(=O)c3ccccc3C2=O)cc1 was read as NPC1 prom act 12.0%, ELG1 genotox 4.1%, Rab9 promoter act 23.5%, FLuc modulator 16.9µM* and ELG1 repair inh 24.2%.
Screening Cc1cc(-c2n[nH]c(=S)n2/N=C/C=C/c2ccccc2)n[nH]1 returned NPC1 prom act -5.5%, ELG1 genotox 1.4%, SMN2 splice enh -10.0%, Rab9 promoter act -2.5%, FLuc modulator -18.6% and ELG1 repair inh 12.7%.
N/C(=N\c1nc2ccccc2o1)NC(=O)/C=C/c1ccccc1 was read as NPC1 prom act 0.6%, ELG1 genotox -0.4%, Rab9 promoter act -1.3%, FLuc modulator -1.1% and ELG1 repair inh -16.0%.
`NC(=O)C1CCN(C(=O)c2ccc3nc(N4CCCCC4)sc3c2)CC1` gave NPC1 prom act 2.82µM*, ELG1 genotox inconclusive, Rab9 promoter act 3.16µM*, FLuc modulator inconclusive and ELG1 repair inh inconclusive.
O=C(N/N=C/C1CC2CCC1C2)c1ccc2c(c1)OCO2 (centres undefined) was read as NPC1 prom act -4.8%, ELG1 genotox 1.0%, SMN2 splice enh -2.9%, Rab9 promoter act 2.6%, FLuc modulator 13.5µM* and ELG1 repair inh inconclusive.
For N#Cc1c(Nc2ccc(Cl)cc2)s[nH]c1=O the results were NPC1 prom act -0.7%, ELG1 genotox 0.4%, Rab9 promoter act -2.6%, FLuc modulator -19.0% and ELG1 repair inh 0.0%.
`CCOc1ccccc1N1CCN(C(=O)c2c(-c3ccccc3Cl)noc2C)CC1` gave NPC1 prom act -3.4%, ELG1 genotox -5.3%, SMN2 splice enh -40.7%, Rab9 promoter act -2.9%, FLuc modulator -1.9% and ELG1 repair inh inconclusive.
Cc1ccccc1C(=O)Nc1c(C)[nH]c(=O)[nH]c1=O was read as NPC1 prom act -1.5%, ELG1 genotox 0.7%, Rab9 promoter act 6.6%, FLuc modulator -1.1% and ELG1 repair inh 3.0%.
Screening N=c1c2c(ncn1Cc1ccco1)Oc1ccc3ccccc3c1C2c1ccccc1 (centres undefined) returned NPC1 prom act -3.7%, ELG1 genotox -2.4%, SMN2 splice enh -19.2%, Rab9 promoter act -5.0%, FLuc modulator -5.3% and ELG1 repair inh 14.6µM*.
